In all, about 5,500 compounds went through this assay and about 2,000 (36%) were called active. Not shown: some 18% with an inconclusive outcome. Rule as the data show it: active = normalized growth mostly below about 0.91 (no sharp cut-off); inconclusive = no clear call, values can overlap the other calls; inactive = mostly above about 0.92. This is one part of the list.
Assay: chemical genetic growth profiling, strain panel (AID 1159580);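 also: tested at 20 µM; growth read once vehicle control cultures reached saturation at 30 °C; 1 = growth at the plate median or of vehicle wells; lower values mean less growth of the strain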
Conditions: S. cerevisiae deletion strains, growth OD

Measured: normalized growth

CCC(=O)NCC[C@@H]1CCc2ccc3c(c21)CCO3
active: locus YOR270C, strain vph1, stronger effect = lower value 0.771
inactive: locus YAL021C, strain ccr4, stronger effect = lower value 1.03 | locus YAL026C, strain drs2, stronger effect = lower value 1.01 | locus YAL030W, strain snc1, stronger effect = lower value 1.01 | locus YBL061C, strain skt5, stronger effect = lower value 1.02 | locus YBR009C, strain hhf1, stronger effect = lower value 0.987 | locus YBR023C, strain chs3, stronger effect = lower value 1.02 | locus YBR171W, strain sec66, stronger effect = lower value 1 | locus YBR231C, strain swc5, stronger effect = lower value 0.993 | locus YBR279W, strain paf1, stronger effect = lower value 1.02 | locus YCL011C, strain gbp2, stronger effect = lower value 1 | locus YCL016C, strain dcc1, stronger effect = lower value 1.04 | locus YCL061C, strain MRC1, stronger effect = lower value 0.988 | locus YCL069W, strain vba3, stronger effect = lower value 1 | locus YCR088W, strain abp1, stronger effect = lower value 1.01 | locus YDL005C, strain med2, stronger effect = lower value 0.995 | locus YDL040C, strain nat1, stronger effect = lower value 1 | locus YDR001C, strain nth1, stronger effect = lower value 1 | locus YDR069C, strain doa4, stronger effect = lower value 0.982 | locus YDR137W, strain rgp1, stronger effect = lower value 1.04 | locus YDR159W, strain sac3, stronger effect = lower value 0.924 | locus YDR195W, strain ref2 1.01 | locus YDR297W, strain sur2, stronger effect = lower value 0.989 | locus YDR334W, strain swr1, stronger effect = lower value 1 | locus YDR335W, strain msn5, stronger effect = lower value 0.998 | locus YDR392W, strain spt3, stronger effect = lower value 0.988 | locus YEL003W, strain gim4, stronger effect = lower value 0.972 | locus YEL037C, strain rad23, stronger effect = lower value 1.01 | locus YEL061C, strain CIN8 (second series), stronger effect = lower value 0.991 | locus YER015W, strain faa2, stronger effect = lower value 1 | locus YER016W, strain bim1, stronger effect = lower value 1.02 | locus YER111C, strain swi4, stronger effect = lower value 1.03 | locus YER155C, strain BEM2 (second series), stronger effect = lower value 1.06 | locus YFR010W, strain ubp6, stronger effect = lower value 0.953 | locus YGL167C, strain pmr1, stronger effect = lower value 1 | locus YGL173C, strain kem1, stronger effect = lower value 0.978 | locus YGL227W, strain vid30, stronger effect = lower value 1.01 | locus YGL240W, strain doc1, stronger effect = lower value 1.01 | locus YGL253W, strain hxk2, stronger effect = lower value 0.972 | locus YHR013C, strain ard1, stronger effect = lower value 1.02 | locus YHR027C, strain rpn1, stronger effect = lower value 0.998 | locus YHR030C, strain SLT2, stronger effect = lower value 0.947 | locus YHR079C, strain IRE1, stronger effect = lower value 0.953 | locus YHR142W, strain chs7, stronger effect = lower value 0.989 | locus YJL092W, strain hpr5, stronger effect = lower value 1.01 | locus YJL095W, strain BCK1 (second series), stronger effect = lower value 1.01 | locus YJL095W, strain BCK1, stronger effect = lower value 0.981 | locus YJL115W, strain asf1, stronger effect = lower value 1.02 | locus YJL129C, strain trk1, stronger effect = lower value 1 | locus YJL154C, strain vps35, stronger effect = lower value 1.01 | locus YJL164C, strain tpk1, stronger effect = lower value 0.968 | locus YJL166W, strain qcr8, stronger effect = lower value 0.98 | locus YJL187C, strain SWE1, stronger effect = lower value 1.01 | locus YJR066W, strain TOR1, stronger effect = lower value 0.936 | locus YKL160W, strain elf1, stronger effect = lower value 1.05 | locus YKR026C, strain gcn3, stronger effect = lower value 1.01 | locus YKR091W, strain srl3, stronger effect = lower value 1 | locus YLL001W, strain dnm1, stronger effect = lower value 0.952 | locus YLL026W, stronger effect = lower value 1 | locus YLL041C, strain sdh2, stronger effect = lower value 0.997 | locus YLR027C, strain aat2, stronger effect = lower value 0.999 | locus YLR113W, strain HOG1, stronger effect = lower value 0.95 | locus YLR221C, strain rsa3, stronger effect = lower value 0.953 | locus YLR258W, strain gsy2, stronger effect = lower value 1.02 | locus YLR262C, strain YPT6 (second series), stronger effect = lower value 1.01 | locus YLR320W, strain mms22, stronger effect = lower value 0.975 | locus YLR342W, strain FKS1, stronger effect = lower value 1 | locus YLR357W, strain rsc2, stronger effect = lower value 1.02 | locus YLR370C, strain arc18, stronger effect = lower value 1 | locus YLR384C, strain iki3, stronger effect = lower value 1.01 | locus YML120C, strain ndi1, stronger effect = lower value 0.963 | locus YMR058W, strain fet3, stronger effect = lower value 1.01 | locus YMR125W, strain sto1, stronger effect = lower value 1 | locus YMR129W, stronger effect = lower value 0.985 | locus YMR205C, strain PFK2, stronger effect = lower value 1 | locus YMR231W, strain pep5, stronger effect = lower value 1 | locus YNL071W, strain lat1, stronger effect = lower value 1.01 | locus YNL183C, strain NPR1, stronger effect = lower value 0.904 | locus YNL209W, strain ssb2, stronger effect = lower value 1.01 | locus YNL248C, strain rpa49, stronger effect = lower value 1.01 | locus YNL322C, strain KRE1 (second series), stronger effect = lower value 1.02 | locus YNR049C, strain mso1, stronger effect = lower value 1 | locus YOR001W, strain rrp6, stronger effect = lower value 0.929 | locus YOR070C, strain gyp1, stronger effect = lower value 1.02 | locus YOR080W, strain dia2, stronger effect = lower value 1.01 | locus YOR083W, strain WHI5, stronger effect = lower value 0.966 | locus YOR106W, strain vam3, stronger effect = lower value 1 | locus YOR231W, strain MKK1, stronger effect = lower value 0.969 | locus YOR265W, strain rbl2, stronger effect = lower value 1 | locus YOR290C, strain snf2, stronger effect = lower value 1.01 | locus YPL051W, strain arl3, stronger effect = lower value 1.06 | locus YPL078C, strain atp4, stronger effect = lower value 1.03 | locus YPL106C, strain sse1, stronger effect = lower value 1.04 | locus YPL240C, strain hsp82, stronger effect = lower value 1.01 | locus YPL256C, strain CLN2, stronger effect = lower value 0.942

Source: PubChem BioAssay AID1159580 (chemical genetic matrix, 2015)
